Bioassay records from PubChem BioAssay.
Most compounds without a hit are left out; they make up all but 4.7% or so of the library.
Calb FLC: affects C. albicans growth with fluconazole; C. albicans CaCi-2 (fluconazole-resistant clinical isolate) + fluconazole, Alamar Blue growth, 48 h; growth inhibition, % (no concentration beside the values); hit rate 0.57% among 300,000; AID 1979;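 active means growth inhibition above about 58% in most replicates, limit read from the data, passing the limit was not always enough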;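 further: all wells also contain fluconazole at 8 µg/ml as a sub-toxic cotreatment; 0% = median of DMSO wells and 100% = median of geldanamycin control wells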
tim10-1 inh: tim10-1 yeast growth inhibition. S. cerevisiae tim10-1 ts strain growth, BacTiter-Glo, 24 h. inhibition, % at 20 µM. hit rate 2.2% among 330,000. AID 463190;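 active means inhibition of at least 40%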;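 further: mutant grown at 25 °C; 0% = DMSO wells with yeast and 100% = wells holding no yeast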
PfHsp90 yeast 2: reduces growth (ATP signal) of yeast expressing P. falciparum Hsp90; S. cerevisiae expressing PfHsp90, BacTiter-Glo ATP, 48 h; yeast lacking PDR1 and PDR3 efflux regulators; inhibition, % at 9.4 µM; hit rate 0.32% among 310,000; AID 504621;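 active means every replicate shows inhibition above about 80%, whatever the replicate mean, limit read from the data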;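 further: 0% = DMSO neutral controls and 100% = 20 µM radicicol positive controls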
tim23-1 inh: tim23-1 yeast growth inhibition | inhibition, % at 20 µM | AID 463212 | hit rate 1.3% among 330,000 | S. cerevisiae tim23-1 growth, BacTiter-Glo luminescence, 24 h;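 active means growth inhibition of the mutant yeast at or above 50%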;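 further: temperature-sensitive mutant grown at 25 °C; plate controls were DMSO-treated mutant yeast for no effect and medium wells lacking yeast for full effect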
TIM10 inh: growth inhibitors of TIM10 yeast strain; S. cerevisiae TIM10 strain growth, BacTiter-Glo luminescence, 24 h; hit rate 1.4% among 330,000; AID 463195; inhibition, % at 10 µM;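 active means inhibition of 40% or more at the single tested concentration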;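 further: wild-type TIM10 isogenic control strain grown at permissive 25 °C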
SKKanGAS inh: blocks kanamycin growth of S. pyogenes SKKanGAS strain; BacTiter-Glo, 6 h; hit rate 1.3% among 300,000; AID 1662; inhibition, % at 7.5 µM;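 active means mean replicate score, as percent of positive control median, at least 50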;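 further: strain carries kanamycin resistance gene driven by streptokinase promoter and grows in 40 µg/ml kanamycin; loss of luminescence reflects streptokinase promoter inhibition or plain growth inhibition; 0% = median of DMSO wells and 100% = positive control at its reference dose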
tim10-1 confirm: tim10-1 yeast growth inhibition, confirmed; shares compounds with tim10-1 inh; inhibition, % at 20 µM; hit rate 56% among 7,400; S. cerevisiae tim10-1 ts strain growth, BacTiter-Glo, 24 h;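 active means inhibition of yeast growth at or above a set limit in either of two repeat tests at 20 µM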;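 further: tim10-1 mutant grown at permissive 25 °C to find synthetic lethal compounds; 0% = DMSO yeast wells and 100% = medium wells without yeast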
* = called active by the depositor; ? = inconclusive; nt = no result shown.

SMILES	Calb FLC	tim10-1 inh	PfHsp90 yeast 2	tim23-1 inh	TIM10 inh	SKKanGAS inh	tim10-1 confirm
Cc1ccc2c(nc3s/c(=C\c4ccc(-c5ccccc5C(=O)O)o4)c(=O)n32)c1C	16	46*	-46	47	33	26	18
N#Cc1ccc(OC(=O)C2CCN(C3=NS(=O)(=O)c4ccccc43)CC2)cc1	nt	5	25	0	-3	nt	nt
O=C(COC(=O)c1cc(=O)[nH]c(=O)[nH]1)Nc1cccc(Cl)c1	nt	-12	nt	-7	5	nt	nt
CC(C)(C)C(=O)OCc1nc(-c2ccc(Cl)cc2)cs1	-1	45*	-17	23	24	19	42*
CCc1cc(=O)oc2cc(OC3CCCCC3=O)ccc12 (stereo not given)	4	43*	-30	35	5	-2	13
CN(C(=O)COC(=O)CCc1c[nH]c2ccccc12)c1ccccc1	0	43*	37	41	19	-5	26
COc1ccccc1C(=O)Nc1nnc(S(=O)(=O)N2CCCCC2)s1	-8	48*	-6	44	19	4	14
CC(C)OC(=O)c1c(NC(=O)c2ccco2)sc2c1CCCCC2	-4	33	-7	33	36	10	nt
Cc1cccc(C(=O)O/N=C(/c2ccccc2)c2ccncc2)c1	-12	41*	nt	37	31	-3	42*
CC1C(=O)N2CCCc3cc(S(=O)(=O)N4CCC(C(N)=O)CC4)cc1c32 (stereo not given)	-5	4	5	2	9	4	nt
O=C(/C=C/c1ccccc1)Nc1cccc(C(=O)N2CCCCC2)c1	nt	nt	-34	nt	nt	nt	nt
Cc1ccccc1OCc1n[nH]c(=S)n1Cc1ccccc1	-8	47*	-41	36	24	-15	22
Fc1ccc(CNc2nc(-c3ccccc3)nc3ccccc23)cc1	-7	-3	-25	21	17	3	nt
Cc1cc(NC(=O)COC(=O)c2ccc(OC(F)(F)F)cc2)no1	nt	8	14	14	-2	nt	nt
Cc1cc(C)n(CCc2nc(-c3ccc(F)cc3)cs2)n1	6	45*	-2	30	37	-7	38*
Cc1cccc(N=C2Sc3nc4c(C)c(C)ccc4cc3CN2CCN2CCOCC2)c1	8	53*	14	48	39	13	37*
COc1ccc(NC(=O)CCCNC(=O)Cn2cnc3sc4c(c3c2=O)CCCC4)c(OC)c1	0	-9	-45	0	-17	-1	nt
NC(=O)/C=C\c1cn(-c2ccccc2)nc1-c1ccc2c(c1)OCCO2	-2	-12	10	18	15	-3	nt
CCc1c(C)sc(NC(=O)c2cc(C(C)C)on2)c1C#N	57	9	8	26	11	2	nt
Cc1c(C(=O)N(Cc2ccccc2)C(C)C)oc2ccc(S(=O)(=O)N3CCOCC3)cc12	-2	20	-1	24	16	-1	nt
N#Cc1c(NC(=O)c2ccc(Cn3cc(Br)cn3)o2)sc2c1CCCCCC2	0	41*	9	27	27	43	32*
COc1ccc(-c2cc3nc4c(c(N5CCC6(CC5)OCCO6)n3n2)CCC4)cc1	35	47*	17	40	32	7	33*
CC1CCCC2(C1)NC(=S)c1c(sc3c1CCCC3)N2 (stereo not given)	50	42*	5	31	12	16	23
COc1ccc(CCNC(=O)c2noc(C)c2[N+](=O)[O-])cc1OC	-2	-4	4	5	7	4	nt
CC[C@@H]1CC=C[C@H]2[C@H]1C(=O)N(Cc1ccccc1)[C@H]2c1ccoc1	7	77*	nt	-14	-4	-1	73*
SMILES	Calb FLC	tim10-1 inh	PfHsp90 yeast 2	tim23-1 inh	TIM10 inh	SKKanGAS inh	tim10-1 confirm
CCOc1ccc(NC(=O)CN(C)C(=O)C2CCN(C(=O)c3ccc(Cl)cc3)CC2)cc1OCC	nt	-3	-4	-1	-4	nt	nt
Cc1cc(C)nc(CCNC(=O)c2cc(COc3ccccc3)on2)n1	-9	-1	5	7	6	-9	nt
S=C(Nc1nc2c(s1)CCCC2)NC1CC1	?	41*	-17	14	10	29	4
Cc1cc(C)n2nc(C(=O)OCC(=O)NCc3ccc(F)cc3)nc2n1	nt	-7	-1	0	3	nt	nt
COc1ccc(C)c2sc(N(CCN(C)C)C(=O)c3ccc4ccccc4c3)nc12	-31	44*	-28	28	33	9	26
COc1cccc(Oc2nc(-c3ccncc3)nc3ccccc23)c1	5	41*	nt	47	22	-3	22
Cc1cc(C)nc(NN=C(c2ccccc2)c2ccccc2)n1	-23	47*	10	42	25	-4	24
CCOc1ccccc1N1CCN(C(=O)c2c(Cl)cnn2C)CC1	-1	-1	-12	-1	12	9	nt
C/C(=N\O)c1cc(Cl)cc(Cl)c1O	77*	48*	-46	38	38	-4	43*
CCOC(=O)c1c(-c2ccccc2)csc1NC(=S)NC	?	42*	15	27	19	1	38*
O=C(CN1CCCc2ccccc21)N/N=C/c1ccccc1	1	12	2	23	3	8	nt
COC(=O)C(C)Sc1nc2c(cnn2-c2ccc(Cl)cc2)c(=O)[nH]1 (stereo not given)	-1	14	5	-3	-4	14	nt
Cc1cc(Br)ccc1NC(=O)CN(C)C(=O)C1=COCCO1	nt	0	-6	-2	6	nt	nt
Cc1cc(C)c(C)c(S(=O)(=O)NC2CCN(Cc3ccccc3)CC2)c1C	-20	20	3	22	20	-6	nt
CC(C)COc1ccc(C(=O)CCN2CCCCC2)cc1	1	54*	7	18	-10	-5	-8
O=C(COC(=O)c1cncc(Br)c1)NCC12CC3CC(CC(C3)C1)C2	nt	28	2	33	14	nt	nt
CCC1=NN2C(=N)/C(=C\c3cccn3-c3cccc(Cl)c3)C(=O)N=C2S1	?	46*	7	37	35	36	37*
CNCc1ccccc1Sc1cccc2ccccc12	-23	41*	8	21	35	-1	18
COc1ccc(N2C(=O)CC(N3CCC(O)(c4cccc(C(F)(F)F)c4)CC3)C2=O)cc1 (stereo not given)	-3	43*	8	40	25	9	33*
